Measurements from the supplement of paper PMC3545927.
The list shows a part of the results. The hit rate among all sequences tested is not known here.

Biological target: furin, P09958
Assay: furin cleavage Z-score vs untreated control; higher = more cleavage, active = 3.5 or more, inactive = 1 or less, 8 variable residues between constant flanks
In short: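 Magnetic beads held 8-mer peptides by the N-terminus, each fused to a cDNA oligonucleotide, and purified furin was added for 7.5, 15 or 30 min. Released DNA was sequenced after PCR adapter tagging. The cleavage Z-score is the log count relative to furin-free reactions, lowess-adjusted and divided by median absolute deviation.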
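Further: purified furin at 1:10 enzyme:substrate in 50 mM HEPES pH 7.5.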

Sequence of furin, P09958 (P09958 whole entry): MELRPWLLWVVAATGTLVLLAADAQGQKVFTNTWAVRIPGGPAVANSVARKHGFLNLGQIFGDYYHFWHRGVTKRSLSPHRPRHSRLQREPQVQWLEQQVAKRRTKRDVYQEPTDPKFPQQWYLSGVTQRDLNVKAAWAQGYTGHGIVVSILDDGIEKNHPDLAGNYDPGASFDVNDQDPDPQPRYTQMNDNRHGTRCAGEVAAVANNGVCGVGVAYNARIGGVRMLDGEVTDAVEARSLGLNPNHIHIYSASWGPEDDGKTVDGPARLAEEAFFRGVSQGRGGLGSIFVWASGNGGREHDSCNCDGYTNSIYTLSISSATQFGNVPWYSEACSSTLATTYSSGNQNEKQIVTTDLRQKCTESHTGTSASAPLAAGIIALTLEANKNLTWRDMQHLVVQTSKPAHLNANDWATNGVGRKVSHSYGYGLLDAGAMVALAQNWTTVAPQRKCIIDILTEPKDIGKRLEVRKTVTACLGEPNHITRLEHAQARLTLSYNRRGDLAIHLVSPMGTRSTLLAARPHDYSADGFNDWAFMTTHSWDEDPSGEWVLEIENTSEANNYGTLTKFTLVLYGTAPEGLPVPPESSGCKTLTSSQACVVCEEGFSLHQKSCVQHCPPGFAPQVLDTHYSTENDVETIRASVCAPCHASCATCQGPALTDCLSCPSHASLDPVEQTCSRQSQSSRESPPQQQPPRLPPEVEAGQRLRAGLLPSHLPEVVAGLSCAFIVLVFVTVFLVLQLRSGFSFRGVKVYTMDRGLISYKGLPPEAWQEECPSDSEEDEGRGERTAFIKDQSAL

## CAMEECSAHLAGNASASA [HC1723]
7.5 min
  furin cleavage Z-score: 1.16
15 min
  furin cleavage Z-score: 1.94
30 min
  furin cleavage Z-score: 0.224 (inactive)

## CAANHDSPDAAGNASASA [HC1269]
7.5 min
  furin cleavage Z-score: -0.381 (inactive)
15 min
  furin cleavage Z-score: 0.0398 (inactive)
30 min
  furin cleavage Z-score: -1.93 (inactive)

## CAEVVTWTWVAGNASASA [HC147]
7.5 min
  furin cleavage Z-score: 0.828 (inactive)
15 min
  furin cleavage Z-score: 0.782 (inactive)
30 min
  furin cleavage Z-score: -0.799 (inactive)

## CANLGRLYRSAGNASASA [FS-1546]
7.5 min
  furin cleavage Z-score: 1.72
15 min
  furin cleavage Z-score: 0.0213 (inactive)
30 min
  furin cleavage Z-score: 0.362 (inactive)

## CAESRRLPRSAGNASASA [FS-1321]
7.5 min
  furin cleavage Z-score: 4.7 (active)
15 min
  furin cleavage Z-score: 3.1
30 min
  furin cleavage Z-score: 2.83

## CAAPARWPRSAGNASASA [FS-974]
7.5 min
  furin cleavage Z-score: 8.41 (active)
15 min
  furin cleavage Z-score: 5.86 (active)
30 min
  furin cleavage Z-score: 6.73 (active)

## CAKQRRLPRSAGNASASA [FS-678]
7.5 min
  furin cleavage Z-score: 5.31 (active)
15 min
  furin cleavage Z-score: 3.74 (active)
30 min
  furin cleavage Z-score: 3.02

## CAAEGWWARSAGNASASA [FS-394]
7.5 min
  furin cleavage Z-score: 0.0718 (inactive)
15 min
  furin cleavage Z-score: 0.063 (inactive)
30 min
  furin cleavage Z-score: -0.127 (inactive)

## CAAPQRLPRSAGNASASA [FS-1305]
7.5 min
  furin cleavage Z-score: 5.56 (active)
15 min
  furin cleavage Z-score: 4.41 (active)
30 min
  furin cleavage Z-score: 3.78 (active)

## CAESSRLLRSAGNASASA [FS-994]
7.5 min
  furin cleavage Z-score: -0.56 (inactive)
15 min
  furin cleavage Z-score: -0.471 (inactive)
30 min
  furin cleavage Z-score: -0.146 (inactive)

## CATPGCVPCVAGNASASA [HC272]
7.5 min
  furin cleavage Z-score: -0.91 (inactive)
15 min
  furin cleavage Z-score: 0.456 (inactive)
30 min
  furin cleavage Z-score: 0.199 (inactive)

## CAILNRPKRYAGNASASA [FS-666]
7.5 min
  furin cleavage Z-score: 4.17 (active)
15 min
  furin cleavage Z-score: 4.91 (active)
30 min
  furin cleavage Z-score: 4.53 (active)

## CAHHQRPKRYAGNASASA [FS-792]
7.5 min
  furin cleavage Z-score: 8.28 (active)
15 min
  furin cleavage Z-score: 9.17 (active)
30 min
  furin cleavage Z-score: 7.59 (active)

## CATWAQPGYPAGNASASA [HC198]
7.5 min
  furin cleavage Z-score: -0.244 (inactive)
15 min
  furin cleavage Z-score: 0.873 (inactive)
30 min
  furin cleavage Z-score: -0.438 (inactive)

## CAWWARSVGGAGNASASA [FS-2116]
7.5 min
  furin cleavage Z-score: 0.297 (inactive)
15 min
  furin cleavage Z-score: 0.813 (inactive)
30 min
  furin cleavage Z-score: 1.73

## CARNKRSTQIAGNASASA [FS-1911]
7.5 min
  furin cleavage Z-score: 10.5 (active)
15 min
  furin cleavage Z-score: 12.3 (active)
30 min
  furin cleavage Z-score: 10.9 (active)

## CARNKKQNSQAGNASASA [FS-2282]
7.5 min
  furin cleavage Z-score: 1.09
15 min
  furin cleavage Z-score: -0.5 (inactive)
30 min
  furin cleavage Z-score: -0.768 (inactive)

## CARNKRFYGGAGNASASA [FS-1910]
7.5 min
  furin cleavage Z-score: 0.307 (inactive)
15 min
  furin cleavage Z-score: 0.312 (inactive)
30 min
  furin cleavage Z-score: 2.91

## CARNKRSKSNAGNASASA [FS-2729]
7.5 min
  furin cleavage Z-score: 7.79 (active)
15 min
  furin cleavage Z-score: 9.35 (active)
30 min
  furin cleavage Z-score: 7.37 (active)

## CARNKKSIAVAGNASASA [FS-2434]
7.5 min
  furin cleavage Z-score: -0.82 (inactive)
15 min
  furin cleavage Z-score: 0.605 (inactive)
30 min
  furin cleavage Z-score: 1.7

## CARNKRPTFLAGNASASA [FS-3008]
7.5 min
  furin cleavage Z-score: -0.0512 (inactive)
15 min
  furin cleavage Z-score: 0.819 (inactive)
30 min
  furin cleavage Z-score: -0.221 (inactive)

## CAEVVTSTMVAGNASASA [HC2226]
7.5 min
  furin cleavage Z-score: 1.1
15 min
  furin cleavage Z-score: 0.363 (inactive)
30 min
  furin cleavage Z-score: 1.25

## CARNKKSKMDAGNASASA [FS-2497]
7.5 min
  furin cleavage Z-score: -0.56 (inactive)
15 min
  furin cleavage Z-score: -0.669 (inactive)
30 min
  furin cleavage Z-score: -0.939 (inactive)

## CAFRKRSHSKAGNASASA [FS-2120]
7.5 min
  furin cleavage Z-score: -0.356 (inactive)
15 min
  furin cleavage Z-score: -1.2 (inactive)
30 min
  furin cleavage Z-score: -1.04 (inactive)

## CARNKRSHSGAGNASASA [FS-1758]
7.5 min
  furin cleavage Z-score: 5.74 (active)
15 min
  furin cleavage Z-score: 8.23 (active)
30 min
  furin cleavage Z-score: 6.55 (active)

## CARNKRDTMVAGNASASA [FS-1862]
7.5 min
  furin cleavage Z-score: 12.3 (active)
15 min
  furin cleavage Z-score: 13.2 (active)
30 min
  furin cleavage Z-score: 10.9 (active)

## CAVFCCSMSYAGNASASA [HC2007]
7.5 min
  furin cleavage Z-score: -1.31 (inactive)
15 min
  furin cleavage Z-score: -1.48 (inactive)
30 min
  furin cleavage Z-score: -0.762 (inactive)

## CAPTPCSGSWAGNASASA [HC1839]
7.5 min
  furin cleavage Z-score: -0.934 (inactive)
15 min
  furin cleavage Z-score: -0.739 (inactive)
30 min
  furin cleavage Z-score: -1.08 (inactive)

## CACRPLTDFDAGNASASA [HC390]
7.5 min
  furin cleavage Z-score: -1.1 (inactive)
15 min
  furin cleavage Z-score: 0.259 (inactive)
30 min
  furin cleavage Z-score: -1.94 (inactive)

## CANVPCHRPSAGNASASA [HC2321]
7.5 min
  furin cleavage Z-score: 0.0675 (inactive)
15 min
  furin cleavage Z-score: 0.859 (inactive)
30 min
  furin cleavage Z-score: 1.03

## CALNTGWLAGAGNASASA [HC377]
7.5 min
  furin cleavage Z-score: -0.173 (inactive)
15 min
  furin cleavage Z-score: -0.464 (inactive)
30 min
  furin cleavage Z-score: 0.636 (inactive)

## CASTPCSAKLAGNASASA [HC2554]
7.5 min
  furin cleavage Z-score: 0.275 (inactive)
15 min
  furin cleavage Z-score: 1.72
30 min
  furin cleavage Z-score: 1.78

## CANAASLAGTAGNASASA [HC538]
7.5 min
  furin cleavage Z-score: 0.915 (inactive)
15 min
  furin cleavage Z-score: 0.0856 (inactive)
30 min
  furin cleavage Z-score: 0.369 (inactive)

## CAVIVGRVVLAGNASASA [HC1001]
7.5 min
  furin cleavage Z-score: -0.946 (inactive)
15 min
  furin cleavage Z-score: -1.25 (inactive)
30 min
  furin cleavage Z-score: -0.791 (inactive)

## CALRRRCQRDAGNASASA [FS-459]
7.5 min
  furin cleavage Z-score: 9.61 (active)
15 min
  furin cleavage Z-score: 9.12 (active)
30 min
  furin cleavage Z-score: 7.39 (active)

## CALRRVLRRDAGNASASA [FS-56]
7.5 min
  furin cleavage Z-score: 4.93 (active)
15 min
  furin cleavage Z-score: 4.47 (active)
30 min
  furin cleavage Z-score: 5.29 (active)

## CAKPMRQQRDAGNASASA [FS-343]
7.5 min
  furin cleavage Z-score: 5.15 (active)
15 min
  furin cleavage Z-score: 5.86 (active)
30 min
  furin cleavage Z-score: 7.03 (active)

## CALRRRGPGKAGNASASA [FS-2124]
7.5 min
  furin cleavage Z-score: -0.105 (inactive)
15 min
  furin cleavage Z-score: -1.37 (inactive)
30 min
  furin cleavage Z-score: -1.45 (inactive)

## CATKRRNQRDAGNASASA [FS-509]
7.5 min
  furin cleavage Z-score: 9.77 (active)
15 min
  furin cleavage Z-score: 11 (active)
30 min
  furin cleavage Z-score: 8.15 (active)

## CAFPNRDQRDAGNASASA [FS-652]
7.5 min
  furin cleavage Z-score: -0.191 (inactive)
15 min
  furin cleavage Z-score: -0.415 (inactive)
30 min
  furin cleavage Z-score: -0.133 (inactive)

## CALPVWARPDAGNASASA [HC1303]
7.5 min
  furin cleavage Z-score: -0.876 (inactive)
15 min
  furin cleavage Z-score: -0.333 (inactive)
30 min
  furin cleavage Z-score: -0.285 (inactive)

## CATTFCSGSWAGNASASA [HC1867]
7.5 min
  furin cleavage Z-score: 0.273 (inactive)
15 min
  furin cleavage Z-score: 0.134 (inactive)
30 min
  furin cleavage Z-score: -0.205 (inactive)

## CALTTSQTLLAGNASASA [HC1061]
7.5 min
  furin cleavage Z-score: -1.15 (inactive)
15 min
  furin cleavage Z-score: 0.0331 (inactive)
30 min
  furin cleavage Z-score: 0.232 (inactive)
